Test in all cases: PBM; 200 nM protein, PBS
Settings in all cases: dsDNA, one strand shown

In experiment [1] the target is NKX2-5 (Homo sapiens, UniProt P52952 125-210, R139K).
Experiment [2] concerns the target NKX2-5 (Homo sapiens, UniProt P52952 125-210).
For experiment [3], the target named is HOXA2 (Homo sapiens, UniProt O43364 129-215, R185T).
In experiment [4] the target is HOXA2 (Homo sapiens, UniProt O43364 129-215, R185K).
The target in experiment [5] is HOXA2 (Homo sapiens, UniProt O43364 129-215, Y150S).
Sequence of HOXA2 (Homo sapiens, UniProt O43364 129-215, Y150S) (O43364 129-215 Y150S): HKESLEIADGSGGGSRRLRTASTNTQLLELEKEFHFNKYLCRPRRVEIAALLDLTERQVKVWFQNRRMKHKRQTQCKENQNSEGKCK
Experiment [6] addresses HOXA2 (Homo sapiens, UniProt O43364 129-215).
The target of experiment [7] is T1, NKX2-6 (Homo sapiens, UniProt A6NCS4 118-204, R150C).
T1 sequence: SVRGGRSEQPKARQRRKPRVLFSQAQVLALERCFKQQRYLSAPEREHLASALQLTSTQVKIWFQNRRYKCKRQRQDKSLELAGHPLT

Experiment [8] addresses T2, NKX2-4 (Homo sapiens, UniProt Q9H2Z4 175-261, T231S).
T2 sequence: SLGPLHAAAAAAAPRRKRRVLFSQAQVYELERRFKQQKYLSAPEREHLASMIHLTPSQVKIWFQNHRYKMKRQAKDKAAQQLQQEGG

Experiment [9] deals with T3, NKX2-6 (Homo sapiens, UniProt A6NCS4 118-204).
T3 sequence: T1 sequence with C33R

Experiment [10] addresses T4, NKX2-4 (Homo sapiens, UniProt Q9H2Z4 175-261, R246Q).
T4 sequence: T2 sequence with S57T, R72Q

In experiment [11] the target is T5, NKX2-6 (Homo sapiens, UniProt A6NCS4 118-204, F151L).
T5 sequence: T1 sequence with C33R, F34L

Experiment [12] addresses NKX3-2 (Homo sapiens, UniProt P78367 192-278, P234S).
Experiment [13] has as its target NKX3-2 (Homo sapiens, UniProt P78367 192-278).
The next experiment addresses HOXB6 (Homo sapiens, UniProt P17509 132-218, K202E).
For another experiment, the target named is PRRX1 (Homo sapiens, UniProt P54821 80-166, F113S).
Sequence of PRRX1 (P54821 80-166 F113S): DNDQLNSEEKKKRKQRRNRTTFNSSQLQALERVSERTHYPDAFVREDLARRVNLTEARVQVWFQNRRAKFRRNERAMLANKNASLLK

Numbering of substitutions follows the chain as printed.

Sequence of HOXA2 (Homo sapiens, UniProt O43364 129-215, R185K) (O43364 129-215 R185K): as the sequence (O43364 129-215 Y150S) above, with S22Y, R57K counted along it
Sequence of HOXA2 (Homo sapiens, UniProt O43364 129-215) (O43364 129-215): as the sequence (O43364 129-215 Y150S) above, with S22Y counted along it
Sequence of NKX3-2 (Homo sapiens, UniProt P78367 192-278, P234S) (P78367 192-278 P234S): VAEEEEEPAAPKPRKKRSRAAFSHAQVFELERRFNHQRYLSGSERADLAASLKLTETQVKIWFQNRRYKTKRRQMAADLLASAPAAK
Sequence of NKX2-5 (Homo sapiens, UniProt P52952 125-210, R139K) (P52952 125-210 R139K): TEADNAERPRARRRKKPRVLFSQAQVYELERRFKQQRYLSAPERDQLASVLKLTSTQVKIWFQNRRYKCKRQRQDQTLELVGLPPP
Sequence of NKX3-2 (Homo sapiens, UniProt P78367 192-278) (P78367 192-278): as the sequence (P78367 192-278 P234S) above, with S43P counted along it
Sequence of HOXA2 (Homo sapiens, UniProt O43364 129-215, R185T) (O43364 129-215 R185T): as the sequence (O43364 129-215 Y150S) above, with S22Y, R57T counted along it
Sequence of NKX2-5 (Homo sapiens, UniProt P52952 125-210) (P52952 125-210): as the sequence (P52952 125-210 R139K) above, with K15R counted along it
Sequence of HOXB6 (P17509 132-218 K202E): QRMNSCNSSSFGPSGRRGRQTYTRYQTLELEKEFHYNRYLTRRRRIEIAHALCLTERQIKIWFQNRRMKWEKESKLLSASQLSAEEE

Take GCGGCCCA: the binding signal in the experiment with NKX2-5 [1] is 8.95 upbm affinity estimate (log intensity, higher = more binding, comparable within an allelic series); with NKX2-5 [2], 8.97 upbm affinity estimate (log intensity, higher = more binding, comparable within an allelic series).

With ACGCCGGC, the binding signal in the experiment with NKX2-5 [1] is 8.53 upbm affinity estimate (log intensity, higher = more binding, comparable within an allelic series); with NKX2-5 [2] it was 8.56 upbm affinity estimate (log intensity, higher = more binding, comparable within an allelic series).

As for CCCCCAAC, the binding signal is 8.66 upbm affinity estimate (log intensity, higher = more binding, comparable within an allelic series) with NKX2-5 [1]; 6.99 upbm affinity estimate (log intensity, higher = more binding, comparable within an allelic series) in the experiment with HOXA2 [3]; 10.3 upbm affinity estimate (log intensity, higher = more binding, comparable within an allelic series) with HOXA2 [4]; 10.3 upbm affinity estimate (log intensity, higher = more binding, comparable within an allelic series) with HOXA2 [5]; 6.95 upbm affinity estimate (log intensity, higher = more binding, comparable within an allelic series) with HOXA2 [6]; 8.6 upbm affinity estimate (log intensity, higher = more binding, comparable within an allelic series) in the experiment with NKX2-5 [2].

For the sequence CGGTGGGC, the binding signal with NKX2-5 [1] was 9.02 upbm affinity estimate (log intensity, higher = more binding, comparable within an allelic series); with NKX2-6 [7], 9.22 upbm affinity estimate (log intensity, higher = more binding, comparable within an allelic series); with NKX2-5 [2], 9.07 upbm affinity estimate (log intensity, higher = more binding, comparable within an allelic series).

Regarding CCCTCCGG, the binding signal in the experiment with NKX2-5 [1] is 8.58 upbm affinity estimate (log intensity, higher = more binding, comparable within an allelic series); in the experiment with HOXA2 [3], 7.03 upbm affinity estimate (log intensity, higher = more binding, comparable within an allelic series); with HOXA2 [4], 10.1 upbm affinity estimate (log intensity, higher = more binding, comparable within an allelic series); in the experiment with HOXA2 [5], 10.3 upbm affinity estimate (log intensity, higher = more binding, comparable within an allelic series); with HOXA2 [6], 6.99 upbm affinity estimate (log intensity, higher = more binding, comparable within an allelic series); with NKX2-5 [2], 8.53 upbm affinity estimate (log intensity, higher = more binding, comparable within an allelic series).

Take GACACTTA: the binding signal with NKX2-5 [1] was 12.7 upbm affinity estimate (log intensity, higher = more binding, comparable within an allelic series); with NKX2-4 [8], 12.8 upbm affinity estimate (log intensity, higher = more binding, comparable within an allelic series); with NKX2-6 [7], 11.8 upbm affinity estimate (log intensity, higher = more binding, comparable within an allelic series); with NKX2-6 [9], 13.6 upbm affinity estimate (log intensity, higher = more binding, comparable within an allelic series); in the experiment with NKX2-4 [10], 12.9 upbm affinity estimate (log intensity, higher = more binding, comparable within an allelic series); in the experiment with NKX2-6 [11], 11.1 upbm affinity estimate (log intensity, higher = more binding, comparable within an allelic series). Besides, the binding signal is 12.8 upbm affinity estimate (log intensity, higher = more binding, comparable within an allelic series) with NKX3-2 [12]; 12.6 upbm affinity estimate (log intensity, higher = more binding, comparable within an allelic series) in the experiment with NKX2-5 [2]; 12.9 upbm affinity estimate (log intensity, higher = more binding, comparable within an allelic series) in the experiment with NKX3-2 [13].

Take AGCCGGGG: the binding signal was 9.08 upbm affinity estimate (log intensity, higher = more binding, comparable within an allelic series) with NKX2-5 [1] and 9.03 upbm affinity estimate (log intensity, higher = more binding, comparable within an allelic series) in the experiment with NKX2-5 [2].

In the case of TCACTTAA, the binding signal is 12.2 upbm affinity estimate (log intensity, higher = more binding, comparable within an allelic series) in the experiment with NKX2-5 [1]; 9.72 upbm affinity estimate (log intensity, higher = more binding, comparable within an allelic series) with HOXB6; 13.4 upbm affinity estimate (log intensity, higher = more binding, comparable within an allelic series) with NKX2-6 [9]; 10.6 upbm affinity estimate (log intensity, higher = more binding, comparable within an allelic series) with NKX2-6 [11]; 12.3 upbm affinity estimate (log intensity, higher = more binding, comparable within an allelic series) with NKX2-5 [2].

With GCGTGCGA, the binding signal with NKX2-5 [1] was 8.9 upbm affinity estimate (log intensity, higher = more binding, comparable within an allelic series); in the experiment with NKX2-5 [2] it was 8.92 upbm affinity estimate (log intensity, higher = more binding, comparable within an allelic series).

For CACAAGTG, the binding signal in the experiment with NKX2-5 [1] is 12.4 upbm affinity estimate (log intensity, higher = more binding, comparable within an allelic series); with NKX2-6 [7] it was 11.6 upbm affinity estimate (log intensity, higher = more binding, comparable within an allelic series).

In the case of GGCAGGAC, the binding signal with NKX2-5 [1] is 8.66 upbm affinity estimate (log intensity, higher = more binding, comparable within an allelic series); in the experiment with PRRX1 it was 9.23 upbm affinity estimate (log intensity, higher = more binding, comparable within an allelic series); with NKX2-5 [2] it was 8.83 upbm affinity estimate (log intensity, higher = more binding, comparable within an allelic series).

As for CAGCCCGG, the binding signal with NKX2-5 [1] is 8.37 upbm affinity estimate (log intensity, higher = more binding, comparable within an allelic series); in the experiment with HOXA2 [3] it was 7.16 upbm affinity estimate (log intensity, higher = more binding, comparable within an allelic series); with HOXA2 [4], 10.1 upbm affinity estimate (log intensity, higher = more binding, comparable within an allelic series); with HOXA2 [5], 10.3 upbm affinity estimate (log intensity, higher = more binding, comparable within an allelic series); in the experiment with HOXA2 [6], 7.06 upbm affinity estimate (log intensity, higher = more binding, comparable within an allelic series); with NKX2-5 [2], 8.35 upbm affinity estimate (log intensity, higher = more binding, comparable within an allelic series).

Consider CAGCGGCC, for which the binding signal with NKX2-5 [1] was 8.81 upbm affinity estimate (log intensity, higher = more binding, comparable within an allelic series); with HOXA2 [3] it was 7.12 upbm affinity estimate (log intensity, higher = more binding, comparable within an allelic series); with HOXA2 [4], 10.2 upbm affinity estimate (log intensity, higher = more binding, comparable within an allelic series); with HOXA2 [5], 10.4 upbm affinity estimate (log intensity, higher = more binding, comparable within an allelic series); with HOXA2 [6], 7.19 upbm affinity estimate (log intensity, higher = more binding, comparable within an allelic series); with NKX2-5 [2], 8.82 upbm affinity estimate (log intensity, higher = more binding, comparable within an allelic series).

As for CCGAGGTC, the binding signal was 8.47 upbm affinity estimate (log intensity, higher = more binding, comparable within an allelic series) in the experiment with NKX2-5 [1]; 6.93 upbm affinity estimate (log intensity, higher = more binding, comparable within an allelic series) in the experiment with HOXA2 [3]; 10.2 upbm affinity estimate (log intensity, higher = more binding, comparable within an allelic series) in the experiment with HOXA2 [4]; 10.4 upbm affinity estimate (log intensity, higher = more binding, comparable within an allelic series) in the experiment with HOXA2 [5]; 7.18 upbm affinity estimate (log intensity, higher = more binding, comparable within an allelic series) in the experiment with HOXA2 [6]; 8.66 upbm affinity estimate (log intensity, higher = more binding, comparable within an allelic series) with NKX2-5 [2].

For CCCCCCGG, the binding signal was 8.2 upbm affinity estimate (log intensity, higher = more binding, comparable within an allelic series) with NKX2-5 [1]; 8.56 upbm affinity estimate (log intensity, higher = more binding, comparable within an allelic series) in the experiment with NKX2-6 [7]; 8.1 upbm affinity estimate (log intensity, higher = more binding, comparable within an allelic series) with NKX2-5 [2].

Consider CCCTGGCC, for which the binding signal was 8.8 upbm affinity estimate (log intensity, higher = more binding, comparable within an allelic series) in the experiment with NKX2-5 [1]; 6.94 upbm affinity estimate (log intensity, higher = more binding, comparable within an allelic series) with HOXA2 [3]; 10.1 upbm affinity estimate (log intensity, higher = more binding, comparable within an allelic series) with HOXA2 [4]; 10.4 upbm affinity estimate (log intensity, higher = more binding, comparable within an allelic series) with HOXA2 [5]; 6.83 upbm affinity estimate (log intensity, higher = more binding, comparable within an allelic series) in the experiment with HOXA2 [6]; 8.75 upbm affinity estimate (log intensity, higher = more binding, comparable within an allelic series) with NKX2-5 [2].

Regarding TAAGTACA, the binding signal was 12.4 upbm affinity estimate (log intensity, higher = more binding, comparable within an allelic series) with NKX2-5 [1]; 12.8 upbm affinity estimate (log intensity, higher = more binding, comparable within an allelic series) in the experiment with NKX2-4 [8]; 11.9 upbm affinity estimate (log intensity, higher = more binding, comparable within an allelic series) with NKX2-6 [7]; 13.3 upbm affinity estimate (log intensity, higher = more binding, comparable within an allelic series) with NKX2-6 [9]; 10.5 upbm affinity estimate (log intensity, higher = more binding, comparable within an allelic series) with NKX2-6 [11]; 12.6 upbm affinity estimate (log intensity, higher = more binding, comparable within an allelic series) with NKX3-2 [12]. Also, the binding signal was 12.4 upbm affinity estimate (log intensity, higher = more binding, comparable within an allelic series) with NKX2-5 [2] and 12.6 upbm affinity estimate (log intensity, higher = more binding, comparable within an allelic series) with NKX3-2 [13].

On to CCCCTGCG, for which the binding signal in the experiment with NKX2-5 [1] is 8.68 upbm affinity estimate (log intensity, higher = more binding, comparable within an allelic series); in the experiment with NKX2-5 [2], 8.4 upbm affinity estimate (log intensity, higher = more binding, comparable within an allelic series).

As for GTCTAGAC, the binding signal is 9.21 upbm affinity estimate (log intensity, higher = more binding, comparable within an allelic series) in the experiment with NKX2-5 [1]; 9.59 upbm affinity estimate (log intensity, higher = more binding, comparable within an allelic series) with PRRX1; 10.1 upbm affinity estimate (log intensity, higher = more binding, comparable within an allelic series) in the experiment with NKX2-6 [9]; 9.52 upbm affinity estimate (log intensity, higher = more binding, comparable within an allelic series) with NKX2-6 [11]; 9.52 upbm affinity estimate (log intensity, higher = more binding, comparable within an allelic series) in the experiment with NKX2-5 [2].

On to CTAAGTAC, for which the binding signal with NKX2-5 [1] is 12.3 upbm affinity estimate (log intensity, higher = more binding, comparable within an allelic series); with NKX2-6 [7] it was 11.7 upbm affinity estimate (log intensity, higher = more binding, comparable within an allelic series); with NKX2-6 [9], 13.4 upbm affinity estimate (log intensity, higher = more binding, comparable within an allelic series); in the experiment with NKX2-6 [11], 10.5 upbm affinity estimate (log intensity, higher = more binding, comparable within an allelic series); with NKX3-2 [12], 12.5 upbm affinity estimate (log intensity, higher = more binding, comparable within an allelic series); with NKX2-5 [2], 12.2 upbm affinity estimate (log intensity, higher = more binding, comparable within an allelic series). The binding signal with NKX3-2 [13] was 12.6 upbm affinity estimate (log intensity, higher = more binding, comparable within an allelic series).

(Values after PMC11006913.)
